# According to the supplement of paper PMC6555819:
# Columns and labels:
# Assay in all cases: PBM binding z-score (relative to random genomic background probes); higher = stronger binding; sequences stand for … in GC…GCGATTGACAGCGTAGAATGAAGG
# [1] = tested on: FXR:RXRa (NR concentration 270 nM, RXRa partner concentration 90 nM)
# How it was run: (§1)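 Binding z-scores were set against random background probes. The data came from custom Agilent 4×180K protein-binding microarrays carrying double-stranded probes with 34-nt variable regions, incubated 1 h with ligand-free nuclear receptor dimers. Partner-specific antibodies detected binding, and scanned fluorescence was regression-normalized.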
# [2] = tested on: LXRa:RXRa (NR concentration 270 nM, RXRa partner concentration 90 nM)
# How it was run: as §1
# [3] = tested on: LXRa homodimer (NR concentration 270 nM)
# How it was run: as §1
# [4] = tested on: LXRb:RXRa (NR concentration 270 nM, RXRa partner concentration 90 nM)
# How it was run: as §1
# [5] = tested on: LXRb homodimer (NR concentration 270 nM)
# How it was run: as §1
# [6] = tested on: PPARa:RXRa (NR concentration 270 nM, RXRa partner concentration 90 nM)
# How it was run: as §1
# [7] = tested on: PPARg:RXRa (NR concentration 180 nM, RXRa partner concentration 90 nM)
# How it was run: as §1
# [8] = tested on: PPARg:RXRa 270nM:90nM, anti-RXR (NR concentration 270 nM, RXRa partner concentration 90 nM)
# How it was run: as §1
# [9] = tested on: PPARg:RXRa 30nM:10nM, anti-RXR (NR concentration 30 nM, RXRa partner concentration 10 nM)
# How it was run: as §1
# [10] = tested on: PPARg:RXRa 90nM:30nM, anti-RXR (NR concentration 90 nM, RXRa partner concentration 30 nM)
# How it was run: as §1
# [11] = tested on: PPARg:RXRa DBDmut IVT, anti-RXR (DBD mutation: RXRa K156A/R161A, NR concentration 270 nM, RXRa partner concentration 90 nM)
# How it was run: as §1
# [12] = tested on: PPARg:RXRa IVT, anti-PPARg (NR concentration 270 nM, RXRa partner concentration 90 nM)
# How it was run: as §1
# [13] = tested on: PPARg DBDmut:RXRa IVT, anti-PPARg (DBD mutation: PPARg1 K132A/R137A, NR concentration 270 nM, RXRa partner concentration 90 nM)
# How it was run: as §1
# [14] = tested on: PPARg DBDmut IVT, anti-PPARg (DBD mutation: PPARg1 K132A/R137A, NR concentration 270 nM)
# How it was run: as §1
# [15] = tested on: PPARg homodimer (NR concentration 180 nM)
# How it was run: as §1
# [16] = tested on: PXR:RXRa (NR concentration 270 nM, RXRa partner concentration 90 nM)
# How it was run: as §1
# [17] = tested on: PXR homodimer (NR concentration 270 nM)
# How it was run: as §1
# [18] = tested on: RARa:RXR (NR concentration 270 nM, RXRa partner concentration 90 nM)
# How it was run: as §1
# [19] = tested on: RARa homodimer (NR concentration 270 nM)
# How it was run: as §1
# [20] = tested on: RARb:RXRa (NR concentration 270 nM, RXRa partner concentration 90 nM)
# How it was run: as §1
Sequence,PBM binding z-score [1],PBM binding z-score [2],PBM binding z-score [3],PBM binding z-score [4],PBM binding z-score [5],PBM binding z-score [6],PBM binding z-score [7],PBM binding z-score [8],PBM binding z-score [9],PBM binding z-score [10],PBM binding z-score [11],PBM binding z-score [12],PBM binding z-score [13],PBM binding z-score [14],PBM binding z-score [15],PBM binding z-score [16],PBM binding z-score [17],PBM binding z-score [18],PBM binding z-score [19],PBM binding z-score [20]
TCTTGTAGATCAGCAGGTGAAGAAAGCTGGCCAA,0.169,-0.0408,-0.605,-0.0895,-0.698,0.51,-0.409,1.19,2.2,1.8,1.32,0.857,0.193,-0.252,-1.42,-0.182,-0.577,0.0618,-0.865,-0.138
GCTTACCGGTCAAAGGTTATAGCATGAATAGAAT,4.43,4.56,1.49,3.6,0.218,5.47,8.77,7.56,6.87,8.38,1.07,3.62,1.01,0.383,1.71,3.63,0.0899,5.64,0.15,3.59
CAAACTAGGTCGAGGTCAAAGTCGGTTTGTGCCA,5.44,5.1,3.63,4.38,1.07,5.46,7.22,6.53,3.54,5.58,6.55,6.77,0.51,0.375,1.85,5.34,2.29,4.71,0.547,4.28
TGAGTGAGGTTATAAGATCAGGGAACGTTGCAAA,1.06,1.07,-0.22,0.866,0.134,2.47,0.711,1.23,0.53,0.855,-0.596,0.754,0.555,-0.0846,0.652,0.754,0.0305,1.06,0.466,1.25
ATCTCTAGGTAACCAACTTCAGTGAATGCCGAAC,0.38,0.07,0.43,0.199,1.07,0.378,0.531,0.519,0.321,0.666,4.05,2.98,1.39,1.39,0.412,-0.17,0.34,0.0512,0.816,0.248
CCTCGGAGGACAAGAGGAGGTCAGAGCTGCCAGA,0.831,1.16,0.18,0.759,-0.815,1.62,0.27,-0.135,-0.865,-0.28,-0.0535,0.408,-0.899,-1.36,0.986,1.71,-0.0509,1.94,0.29,2.54
ATCTCCAGGTAAAGTTCAGTGAAAGATCGATAGA,1.54,2.1,1.98,1.55,1.25,2.02,1.2,2.62,1,1.91,0.492,0.889,1.11,0.586,1.7,2.32,2.13,1.81,1.45,2.78
GCTTGTAGATGAAGGTTAAGAAAGACTAAGCTAA,-0.515,0.357,-0.563,-0.0135,-0.789,0.816,0.15,0.943,-0.144,0.254,0.000874,0.405,0.135,-0.0594,-0.126,0.0589,-0.403,0.444,-0.213,0.535
CCTTACGGGTCACTGACAGGTTATAGCATTTGGA,5.52,4.15,0.472,3.5,0.111,5.06,4.48,4.67,1.53,3.39,3.49,3.75,0.989,0.078,3.59,3.81,-0.141,4.92,1.13,4.02
CAAACTAGGACAAGAGGTCAAAGTCCGCTTCCCG,4.96,5.72,5.89,4.83,1.83,5.48,5.75,6.56,4.76,6.29,5.17,5.25,1.06,0.504,3.1,5.45,2.97,5.92,0.963,4
CTACCAAGGTGAACAAGGTCGTTGTTTACTATTC,1.24,1.22,-0.0325,1.85,-0.465,2.46,0.787,1.29,-0.0619,0.702,2.55,2.57,0.468,0.107,0.724,2.78,1.16,2.27,-0.486,2
ACGGACAGGTGATGAAGGTAACTCAGGCTATCAT,0.169,-0.084,-0.0768,0.109,-0.152,0.276,0.712,0.0307,0.33,0.172,0.288,0.365,0.082,0.0676,0.411,0.11,0.211,0.174,0.939,0.745
AGAATGAGGTTATACGTAGATCAAGGAAGAAAGT,2.5,2.22,0.0848,1.72,0.172,3.25,2.25,2.12,0.826,1.62,4.05,2.17,1.37,0.946,1.39,1.25,0.179,1.97,0.408,1.58
AGAACGAGGGCAATGAGTTGATAGCACGGGTGGC,0.227,0.258,-0.336,-0.187,-0.464,1.14,1.4,0.948,0.0396,0.43,3.48,2.48,0.306,0.0167,0.0111,1.54,2.95,0.443,0.212,2.04
